About 83,000 compounds went through this panel and 20% of them were active in at least one assay; those are over-represented in the sample as a whole.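 Plates (96-well) were seeded with cells, treated with compound at one concentration, and incubated for 48 hours before percent growth was determined.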 A number with no mark means an inactive call. Activity calls are given as the source filed them. How the source made its calls: active means growth percent below 10; inactive means the rest.
Tests used:
Assay in all cases: NCI-60 one-dose screen, 48 h (100 = growth as untreated, 0 = no growth, -100 = all killed)
Conditions in all cases: 10 µM
NCI-H23 lung = tested on: NCI-H23 lung
NCI-H226 lung = tested on: NCI-H226 lung
NCI-H322M lung = tested on: NCI-H322M lung
HOP-62 NSCLC = tested on: HOP-62 NSCLC
NCI-H460 lung = tested on: NCI-H460 lung
HOP-92 NSCLC = tested on: HOP-92 NSCLC
NCI-H522 lung = tested on: NCI-H522 lung
A549/ATCC NSCLC = tested on: A549/ATCC NSCLC
786-0 renal = tested on: 786-0 renal
COLO 205 colon = tested on: COLO 205 colon

SMILES	growth (NCI-H23 lung)	growth (NCI-H226 lung)	growth (NCI-H322M lung)	growth (HOP-62 NSCLC)	growth (NCI-H460 lung)	growth (HOP-92 NSCLC)	growth (NCI-H522 lung)	growth (A549/ATCC NSCLC)	growth (786-0 renal)	growth (COLO 205 colon)
COc1ccc(-c2ccc(-c3ccc(C(=N)N)c(F)c3)s2)cc1	-81.9% (active)	-41% (active)	-91.5% (active)	-75.7% (active)	-84.2% (active)	-87.8% (active)	-76.5% (active)	-81.9% (active)	-82.5% (active)	-71.1% (active)
COc1cc(Cn2c(-c3ccccc3)c(Cl)c3c2-c2oncc2CC3)cc(OC)c1	72.2%	109%	68.5%	102%	46.3%	51.7%	9.45% (active)	53.5%	74.7%	113%
COc1ccc2nc(-c3ccccc3)cc(C(C)=O)c2c1	89.8%	87.6%	84.7%	78.3%	99.1%	71.5%	80.9%	100%	95.8%	110%
COc1cc(Nc2ccnc(N3CCN(c4ccnc5cc(Cl)ccc45)CC3)n2)cc(OC)c1	9.65% (active)	9.15% (active)	23.2%	9.41% (active)	6% (active)	-16.6% (active)	-23.2% (active)	7.47% (active)	-17.9% (active)	-10.7% (active)
O=c1[nH]c(=O)n(C2C[C@@H](O)[C@@H](CO)O2)cc1F (stereo not given in full)	15.9%	50.4%	57.6%	27.7%	6.58% (active)	38.9%	20.1%	22.2%	8.75% (active)	36.7%
COc1cc(-c2nc3ccccc3[nH]2)ccc1OCc1nnc(-c2ccc(Br)cc2)o1	95.8%	121%	88.8%	106%	82.2%	92.6%	93.9%	90.2%	90.2%	91.2%
CCOC(=O)Nc1ccc2c(c1)C(=O)N(CCOC)c1ccccc1O2	52%	77.1%	43%	43%	23%	45%	18.4%	44.8%	45.3%	13%
C#C[C@]1(O)CC[C@H]2[C@@H]3CC[C@H]4CC(F)(F)CC[C@]4(C)[C@H]3CC[C@@]21C	95.5%	90.4%	89%	67.5%	83.9%	93.8%	105%	77.2%	101%	90.9%
O=c1c2cccc3c(Nc4ccc(Br)cn4)ccc(c32)c2nc3ccccc3n12	81.3%	93.2%	77.9%	87.6%	86.6%	62.4%	89.4%	106%	96.9%	88.2%
CS(=O)(=O)Nc1ccc(Nc2c3ccccc3nc3cc(Cl)ccc23)cc1	42.7%	-4.26% (active)	50.6%	25%	8.44% (active)	-10.7% (active)	16.2%	9.01% (active)	19.6%	43.1%
COc1ccc(C2CC(c3ccc(-c4ccccc4)cc3)=NN2c2ccc(S(N)(=O)=O)cc2)cc1 (stereo not given)	80.9%	74.9%	68.5%	90.8%	41.9%	35.6%	40.3%	47.3%	92.1%	83.8%
COc1cccc2c1C(=O)c1c(O)c3c(c(O)c1C2=O)C[C@@](O)(C(=O)COC(=O)c1cccnc1)C[C@@H]3OC1CC(N)C(O)C(C)O1 (stereo not given in full)	-24.7% (active)	-28.5% (active)	-19.5% (active)	-7.51% (active)	4.13% (active)	-26.3% (active)	-75.6% (active)	-0.944% (active)	3.23% (active)	-68.8% (active)
CCOC(=O)c1sc(Nc2ncccn2)nc1-c1ccccn1	84.4%	92.8%	85%	92%	66.9%	97.5%	85.7%	84.3%	97.9%	98.3%
CN(C)c1ccc2c(c1)OC(N)=C(C#N)C2c1ccc2c(c1)CCO2 (stereo not given)	35.5%	48.9%	51.4%	36.3%	9.76% (active)	58.8%	-6.52% (active)	21.9%	34.8%	-26% (active)
O=C(O)CCCCSCCCCC(=O)O	103%	93.4%	109%	95.8%	113%	96.8%	83.3%	90.9%	101%	113%
COc1ccc2nc(NC(=O)Nc3c(F)cccc3F)sc2c1	105%	94%	99.5%	106%	99.3%	93.1%	96.8%	96.3%	94.3%	125%
CCCCn1c(=O)[nH]c(N)c(C(c2ccc(Cl)cc2)c2c(N)[nH]c(=O)n(CCCC)c2=O)c1=O	53.9%	58.7%	63.6%	59.1%	32%	54.7%	37.9%	40.2%	41%	43.9%
O=C(O)c1cc(C(F)(F)F)cc(C(F)(F)F)c1	101%	111%	102%	103%	107%	121%	102%	101%	93.7%	113%
Nc1c(CNCc2nnn(Cc3ccccc3)c2N)nnn1Cc1ccccc1	103%	100%	100%	98.9%	103%	90.3%	102%	101%	102%	114%
CC(C)/C=N/NC(N)=S	96.6%	95.7%	101%	75.6%	97.4%	73.1%	94%	71.8%	100%	103%

SMILES	growth (NCI-H23 lung)	growth (NCI-H226 lung)	growth (NCI-H322M lung)	growth (HOP-62 NSCLC)	growth (NCI-H460 lung)	growth (HOP-92 NSCLC)	growth (NCI-H522 lung)	growth (A549/ATCC NSCLC)	growth (786-0 renal)	growth (COLO 205 colon)
O=C(NC1CCCC1)c1ccc(N2CCC(NCc3cccc(C(F)(F)F)c3)CC2)cc1	93.5%	84.6%	89.1%	77.4%	99.5%	52.7%	93.6%	93%	84.3%	8.68% (active)
Cc1nn2c(/C=C3/C(=O)Nc4ccc(Cl)cc43)c(-c3ccccc3)nc2s1	51.4%	33.4%	12.7%	-19.8% (active)	25.7%	-5.92% (active)	43.6%	24.2%	41.2%	49.7%
CCCCCCCCCCCCCCCC(=O)N1CCN(C)CC1	85.1%	106%	71.3%	89%	68.6%	31.7%	17.1%	95.5%	86%	68.6%
Cc1ccccc1C1=N[C@@H](Cc2ccccc2)C(=O)c2c(nc3ccccn23)N1	95.3%	98.9%	106%	93.4%	103%	90.5%	121%	91.7%	101%	107%
CCc1nn2c(-c3cc(OC)c(OC)c(OC)c3)c(-c3cc(OC)c(OC)c(OC)c3)nc2s1	87.9%	92%	81.6%	40.8%	97.1%	-15.2% (active)	46%	86%	58.6%	94.9%
CNC(=O)c1cc(Oc2ccc(NC(=O)Nc3ccc(Cl)c(OC(C)C)c3)c(F)c2)ccn1	28.1%	52.5%	81.1%	69.3%	61.1%	60.1%	25.3%	44.5%	107%	33.5%
C[C@@H]1C(=O)N(C[C@H](Cc2ccccc2)NC(=O)OCc2ccccc2)[C@]1(Cc1ccccc1)C(=O)OCc1ccccc1	34.3%	48.5%	72.4%	70.9%	34.9%	51.2%	28.9%	20.8%	58.3%	7.23% (active)
CCCCCCCCCCCCCC[n+]1ccc(C)cc1	-19% (active)	31.7%	5.57% (active)	-39.2% (active)	-74.1% (active)	-49.7% (active)	-11.8% (active)	-30.5% (active)	-3.94% (active)	-89.9% (active)
CCOC(=O)C(CCC1=NC(C)(C)CC(C)O1)C(=O)OCC (stereo not given)	77.7%	95.1%	137%	93.8%	51.5%	95.3%	62.5%	101%	107%	92%
COc1ccc(-c2nnc(N3CCN(C(=O)CN4CCN(c5ccc(Cl)cc5)CC4)CC3)nc2-c2ccc(OC)cc2)cc1	68.1%	73.6%	92.7%	88.4%	46.8%	80.3%	69.8%	58.8%	70.8%	59.2%
CCC1(C)OC(=O)NC1=O (stereo not given)	96%	93.1%	105%	71.1%	111%	93.2%	84.5%	79.2%	99.6%	103%
CC1(C)CC(OCCCC[P+](c2ccccc2)(c2ccccc2)c2ccccc2)CC(C)(C)N1O	4.57% (active)	12.7%	9.8% (active)	13.3%	2.69% (active)	-41.4% (active)	-14.3% (active)	6.09% (active)	-12.4% (active)	-55.3% (active)
CCOc1nc(-c2ccccc2)cc2c(O)c(C(=O)NCCCO)[nH]c(=O)c12	103%	94.7%	106%	91.1%	110%	66%	77.4%	106%	106%	118%
Cc1nc2ccc(-n3c(-c4ccc(Cl)cc4)nc4ccccc4c3=O)cc2n1Cc1ccccc1	87.8%	87.8%	96.5%	81.9%	102%	80.3%	74.2%	79.6%	105%	93.8%
Cc1nc(Nc2nc3ccccc3o2)nc(-c2cccc([N+](=O)[O-])c2)c1C(=O)Nc1ccc(F)c(Cl)c1	0.258% (active)	10.3%	24.9%	16%	2.04% (active)	-38.9% (active)	-20.5% (active)	5.85% (active)	18.4%	9.63% (active)
C=C1C(=O)O[C@H]2[C@H]1CC/C(COC(=O)OCCCCCOC(=O)OC/C1=C/CC[C@@]3(C)O[C@H]3[C@H]3OC(=O)C(=C)[C@@H]3CC1)=C\CC[C@@]1(C)O[C@@H]21	-37.5% (active)	-33% (active)	50.9%	9.65% (active)	-19.9% (active)	-49.6% (active)	-66.2% (active)	44.3%	-63.8% (active)	-85% (active)
COc1ccc(-c2nc(NC(=O)CS(=O)(=O)c3ccc(F)cc3)sc2C)cc1	37%	93.9%	69.5%	65.3%	59.2%	37%	49%	54.2%	60.9%	88.8%
O=c1oc2cc(OS(=O)(=O)C3CC3)ccc2c2c1CCCCCC2	70.4%	67.2%	104%	83.2%	86.2%	85.2%	79.2%	69.6%	93%	40.9%
Nc1ncc(-c2ccc(C(F)(F)F)cc2)c(NC2CCCCCC2)n1	11.9%	39.6%	66.7%	57.7%	44.9%	-12.1% (active)	-6.45% (active)	18.6%	51.3%	38.5%

From PubChem BioAssay (NCI)
